Several values for one entry are separate records, joined by “and”; a condition that tells them apart may be missing. Equal values may be shown once. Records with an inconclusive call do not appear. Activity calls are given as the source filed them. Unless noted, the call rests on the fitted dose curve; in most records, active means well fitted curve in the direction sought with a large enough effect; inconclusive means small, poorly fitted or top-dose-only effect, or another doubt; inactive means no such curve, though single readings can be large; an effect the other way counts as inactive or inconclusive.
Experiments:
[1] = biological target: Hexokinase-4 (Homo sapiens) + Glucokinase regulatory protein (Homo sapiens) (UniProt P35557+Q14397); test: qHTS assay for inhibitors of recombinant human GCK-GKRP interaction: HTRF assay (AID 743207); further: potency means the concentration at half of the fitted maximal effect
Summary of the method: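 Steps: dispense GCK–GKRP complex (5 nM each, GST- and FLAG-tagged) with 2 uM S6P; pin in compounds; add XL665/Eu-cryptate-labelled antibodies; incubate 60 min at room temperature; read time-resolved FRET at 665 and 615 nm.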

[2] = qHTS profiling of the MIPE4 collection as inhibitors of Plasmodium falciparum (3D7) proliferation (AID 743344; call rule not given here;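 further: scaled between DMSO vehicle wells and 0.29 µM artemisinin as full inhibition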); settings: P. falciparum 3D7 in erythrocytes, SYBR Green DNA fluorescence, 72 h; at 28.5 µM (top of the series) unless noted
Summary of the method: (§1)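 Parasite DNA was quantified by SYBR Green I fluorescence (ex 485, em 535 nm) after overnight lysis in saponin/Triton buffer at room temperature. Cultures at 0.3% parasitemia and 2.5% hematocrit were first exposed to compound for 72 h at 37 C; signals were normalised to artemisinin (0.29 uM) and vehicle wells.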

[3] = qHTS profiling of the MIPE4 collection as inhibitors of Plasmodium falciparum (DD2) proliferation (AID 743345; call rule not given here); settings: P. falciparum Dd2 in erythrocytes, SYBR Green DNA, 72 h; at 28.5 µM (top of the series) unless noted
Summary of the method: as §1

[4] = qHTS profiling of the MIPE4 collection as inhibitors of Plasmodium falciparum (DD2) proliferation (Rep 2) (AID 743346; call rule not given here); settings: P. falciparum Dd2 in erythrocytes, SYBR Green DNA, 72 h; at 28.5 µM (top of the series) unless noted
Summary of the method: as §1

[5] = qHTS profiling of the MIPE4 collection as inhibitors of Plasmodium falciparum (HB3) proliferation (AID 743347; call rule not given here;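 further: plate controls were DMSO vehicle wells for no effect and artemisinin wells for full effect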); settings: P. falciparum HB3 in erythrocytes, SYBR Green DNA, 72 h; at 28.5 µM (top of the series) unless noted
Summary of the method: as §1

[6] = High-throughput drug toxicity screening in the BPDCN cell line Gen2.2 (AID 1224824; call rule not given here;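 further: cells exposed to compounds for 48 h before reading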); settings: Gen2.2 BPDCN cells; at 45.8 µM (top of the series) unless noted
Summary of the method: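 Gen2.2, 500 cells/well, phenol red-free RPMI/10% FBS/Pen-Strep; 48 h cpd, 37 °C/5% CO2; CTG lum, 15 min RT. Norm: DMSO = 100%, bortezomib 9.2 uM final = 0%.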

[7] = High-throughput drug toxicity screening in the BPDCN cell line Cal-1 (AID 1224825; call rule not given here); settings: Cal-1 BPDCN cell viability, qHTS; at 45.8 µM (top of the series) unless noted
Summary of the method: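 CellTiter-Glo luminescence after 48 h compound exposure; percent activity scaled with DMSO as 100% and bortezomib (9.2 uM final) as 0%. Cal-1 cells seeded at 500/well in RPMI, 10% FBS, no phenol red.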

[8] = qHTS assay for measurement of the activity of small molecule inhibitors on Zika virus induced Caspase-3 activity in human iPSC derived neural progenitor cells (hNPCs) (AID 1224857); further: % of control where 0% means no effect; nearly all actives have a fitted effect of over 65% in size
Summary of the method: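 Pretreat hNPCs with compound 1 h; infect ZIKV 2 FFU/cell; 6 h 37 C, 5% CO2; Caspase-Glo 3/7, 30 min RT; luminescence; normalize to no-virus and virus-only wells.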

[9] = qHTS assay for measurement of the activity of small molecule inhibitors on Zika virus induced Caspase-3 activity in human astrocytoma cells (AID 1224859);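 further: plate controls were ZIKV-infected untreated cells for no effect and uninfected cells for full effect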
Summary of the method: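 Human SNB-19 astrocytoma cells in RPMI 1640 with 10% FBS receive compound one hour ahead of Zika virus at 2 FFU/cell. After 6 h infection, caspase-3/7 activity is detected by Caspase-Glo luminescence.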

[10] = qHTS Screen of the MIPE 4.0 Collection Against Ewings Sarcoma (EW8) (AID 1259255); further: potency means the concentration at half of the fitted maximal effect; nearly all actives have a fitted effect of over 35% in size
Summary of the method: (§2)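 Dose series incubated 48 h with cells in RPMI plus 5% FBS, glutamine and penicillin/streptomycin; cell viability then quantified via CellTiter-Glo.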

[11] = qHTS Screen of the MIPE 4.0 Collection Against Ewings Sarcoma (TC32) (AID 1259256); further: nearly all actives have a fitted effect of over 45% in size; further: potency means the concentration at half of the fitted maximal effect
Summary of the method: as §2

[12] = qHTS assay to identify small molecule inhibitors of chordoma cells - UCH-1 (AID 1259355); further: on the % scale 0 is the no-effect control and ±100 the full control effect; nearly all actives have a fitted effect of over 55% in size
Summary of the method: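 Screening used approved and investigational drugs in 15-point titration against 800 seeded cells per well. A fixed combination of auranofin with camptothecin, doxorubicin, rubitecan and topotecan followed compound addition, and growth was scored by CellTiter-Glo after 48hr.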

[13] = qHTS assay to identify small molecule inhibitors of chordoma cells - UCH-2 (AID 1259356); further: on the % scale 0 is the no-effect control and ±100 the full control effect
[14] = qHTS Assay for Identifying Gametocytocidal Compounds (AID 743244);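 further: on the % scale 0 is the no-effect control and ±100 the full control effect; actives lower the fluorescent signal which means gametocytes are killed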; settings: P. falciparum 3D7 stage III-V gametocytes, alamarBlue, 72 h; max response: stronger effect = lower value
Summary of the method: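 Compounds are pinned into medium, gametocytes (stage III–V, 3D7, 20,000 cells/well) added, and plates held 72 h at 37 °C in 5% CO2. AlamarBlue follows for 24 h before fluorescence reading.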

[15] = qHTS Screen of the MIPE 4.0 Collection Against Ewings Sarcoma (RDES) (AID 1259252); further: nearly all actives have a fitted effect of over 35% in size; further: potency means the concentration at half of the fitted maximal effect
Summary of the method: as §2

[16] = qHTS Screen of the MIPE 4.0 Collection Against Ewings Sarcoma (TC71) (AID 1259253); further: nearly all actives have a fitted effect of over 40% in size; further: potency means the concentration at half of the fitted maximal effect
Summary of the method: as §2

[17] = qHTS assay for cell viability of HEK293 cells (AID 743288); settings: ATP luminescence (CellTiter-Glo), 18 h; max response: stronger effect = lower value; further: on the % scale 0 is the no-effect control and ±100 the full control effect; nearly all actives have a fitted effect of over 50% in size
Summary of the method: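 Quantitative high-throughput screen: compounds were pinned onto parental HEK293 cells (2,000 per well) after a minimum 5 h settling at 37 C, incubated 18 h at 37 C, and intracellular ATP measured by luciferase luminescence.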

[18] = qHTS profiling for inhibitors of Plasmodium falciparum (3D7) proliferation (AID 743322; call rule not given here;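 further: infected erythrocytes exposed to compound for 72 h before lysis; 100% = DMSO vehicle wells and 0% = 0.29 µM artemisinin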); settings: P. falciparum 3D7 proliferation, at 28.7 µM (top of the series)
Summary of the method: as §1

[19] = qHTS profiling for inhibitors of Plasmodium falciparum (DD2) proliferation (AID 743323; call rule not given here); settings: at 28.7 µM (top of the series), lower = more inhibition
Summary of the method: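 SYBR Green fluorescence (ex 485, em 535 nm) of lysed cultures gives parasite DNA content; wells normalized to artemisinin (0.29 uM) and DMSO controls. Infected red cells: 0.3% parasitemia, 2.5% hematocrit, 72 h, 37 C.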

Chain of Hexokinase-4 (Homo sapiens) + Glucokinase regulatory protein (Homo sapiens) (P35557 whole entry, looked up): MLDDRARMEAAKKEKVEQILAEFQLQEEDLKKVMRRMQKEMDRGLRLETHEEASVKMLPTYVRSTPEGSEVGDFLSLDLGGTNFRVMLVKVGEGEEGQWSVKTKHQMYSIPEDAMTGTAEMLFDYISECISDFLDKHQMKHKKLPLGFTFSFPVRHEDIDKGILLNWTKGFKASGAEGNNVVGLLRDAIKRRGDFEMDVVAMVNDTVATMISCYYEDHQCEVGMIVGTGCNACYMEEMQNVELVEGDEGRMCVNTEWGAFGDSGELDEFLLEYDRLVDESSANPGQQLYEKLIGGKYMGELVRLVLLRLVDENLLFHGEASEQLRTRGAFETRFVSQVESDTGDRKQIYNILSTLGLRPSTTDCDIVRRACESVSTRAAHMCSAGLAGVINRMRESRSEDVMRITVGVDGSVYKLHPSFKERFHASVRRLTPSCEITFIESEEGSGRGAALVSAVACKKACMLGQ
Chain of Hexokinase-4 (Homo sapiens) + Glucokinase regulatory protein (Homo sapiens) (Q14397 whole entry, looked up): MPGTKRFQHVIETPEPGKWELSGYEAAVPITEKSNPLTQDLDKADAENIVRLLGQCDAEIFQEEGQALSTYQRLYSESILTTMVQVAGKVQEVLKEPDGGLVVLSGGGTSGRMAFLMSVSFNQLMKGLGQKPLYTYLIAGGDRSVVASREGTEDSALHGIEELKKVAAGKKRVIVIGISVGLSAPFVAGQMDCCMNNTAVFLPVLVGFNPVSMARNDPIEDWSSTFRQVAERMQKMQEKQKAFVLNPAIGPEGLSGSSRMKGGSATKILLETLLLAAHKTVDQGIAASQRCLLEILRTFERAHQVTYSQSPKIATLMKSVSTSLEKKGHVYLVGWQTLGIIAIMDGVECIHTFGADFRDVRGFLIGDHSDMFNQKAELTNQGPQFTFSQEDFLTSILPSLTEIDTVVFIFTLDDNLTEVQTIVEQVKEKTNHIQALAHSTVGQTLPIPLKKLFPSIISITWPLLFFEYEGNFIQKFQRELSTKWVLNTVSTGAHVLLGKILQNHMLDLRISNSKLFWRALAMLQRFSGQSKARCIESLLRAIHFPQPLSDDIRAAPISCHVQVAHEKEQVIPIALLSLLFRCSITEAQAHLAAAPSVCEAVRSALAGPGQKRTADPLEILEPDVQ

SMILES	Potency [1]	parasite growth, % of DMSO control [2]	parasite growth remaining, % of DMSO control (lower = more inhibition) [3]	parasite growth, % of control (lower = inhibition) [4]	growth, % of control [5]	cell viability, % of control (lower = more cytotoxic) [6]	viability (% of control) [7]	Potency [8]	Potency [9]	Potency [10]	Potency [11]	Potency [12]	outcome [13]	max response [14]	Potency [15]	Potency [16]	max response [17]	remaining parasite growth % (stronger effect = lower value) [18]	activity, percent of control [19]
CNCCCC12CCC(c3ccccc31)c1ccccc12	inactive	16.9%	21.8%	21.9%	7.27%	8.38%	13.7%	inactive	inactive	18.7 µM (active)	23.5 µM (active)	inactive	inactive						
CN1CCN2c3ccccc3Cc3ccccc3C2C1 (configuration not stated)	inactive	56.9%	60.5%	44.9%	99.7%	83.4%	91.5%	inactive	inactive			inactive	inactive	25.6% (inactive)	20.9 µM (active)				
CN(C)CCC=C1c2ccccc2C=Cc2ccccc21	inactive	58.1%	62.8%	42.4%	68.3%	41.3%	67.7%	inactive	inactive	16.6 µM (active)	16.6 µM (active)	inactive	inactive			20.9 µM (active)			
Cc1ccc(C(=O)Nc2ccc(S(=O)(=O)O)c3cc(S(=O)(=O)O)cc(S(=O)(=O)O)c23)cc1NC(=O)c1cccc(NC(=O)Nc2cccc(C(=O)Nc3cc(C(=O)Nc4ccc(S(=O)(=O)O)c5cc(S(=O)(=O)O)cc(S(=O)(=O)O)c45)ccc3C)c2)c1	17.8 µM (active)	19.9%	75.7%	23.2%	66.1%	58.9%	102%	inactive	inactive			inactive	inactive	35.1% (inactive) and 2.76% (inactive)		inactive			
Cc1cc(C(C)(C)C)c(O)c(C)c1CC1=NCCN1	inactive	80.6%	95.8%	68.6%	98.3%	97.9%	110%	inactive	inactive				inactive						
CN1CCN(C2=Nc3cc(Cl)ccc3Nc3ccccc32)CC1						121%	83.1%	inactive	inactive				inactive		inactive				
C[C@](N)(Cc1ccc(O)c(O)c1)C(=O)O	inactive	73.9%	80%	77.2%	86%	46.6%		inactive	inactive		inactive	inactive	inactive		inactive	inactive	-5.13% (inactive)		
CN(C)CCOC(c1ccccc1)c1ccccc1	inactive	90.6%	39.2%	41.2%	100%	136%	38.8%	inactive	inactive				inactive	-13.8% (inactive) and 10.9% (inactive)			-15% (inactive)	85.5%	32.1%

From PubChem BioAssay (NCATS)
